# Test results published in PubChem BioAssay AID493200 (National Center for Advancing Translational Sciences (NCATS), 2011).
# Results filed as inconclusive are left out. Unmarked numbers belong to inactive results. Activity calls are given as the source filed them. Calls follow the shape of the dose curve; as a rule, active = well fitted activation curve with a large enough effect; inconclusive = small, poorly fitted or top-dose-only effect; inactive = no such curve, though single readings can be large or run the other way.
# Experiment: qHTS Assay for Rab9 Promoter Activators: Initial hit validation from the primary screen; as to activation: % of control where 0% means no effect
# Conditions: Huh7 Rab9 promoter luciferase reporter, 24 h; series mostly up to 46.1 µM; activation: at the top concentration
# Procedure, shortened: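 Luciferase signal, read 10 min after Amplite reagent, reports Rab9 promoter activation. Compounds in DMSO were applied for 24 h at 37C to Rab9-luciferase Huh7 cells, pre-incubated 2 h in reduced-serum medium with 10% FBS.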
# Potency is read from the fitted curve at half-maximal effect.
SMILES,activation [%],Potency
Cc1cccc(NC(=O)CSc2nc3ccccc3o2)c1,7.11,
CCOC(=O)CSc1nc2cc(C)ccc2cc1C#N,,996 nM (active)
O=C(O)CSc1nnc(-c2ccncc2)n1CCc1ccccc1,6.2,
Brc1ccccc1-c1nnc(CSc2nnc3sc4ccccc4n23)o1,11.5,
O=C(Nc1nc2ccc(F)cc2s1)c1ccc(N2CCCC2=O)cc1,,199 nM (active)
CCN(CC)S(=O)(=O)c1ccc(NCc2ccccn2)nc1,3.98,
CC(C)(C)NC(=S)NNC(=O)c1ccc2ncccc2c1,,1770 nM (active)
Cc1ccc(N(O)C(=O)NCCCCNC(=O)N(O)c2ccc(C)cc2)cc1,,15800 nM (active)
O=C(NC1CCCC1)C(c1ccc(F)cc1)N(C(=O)c1csnn1)c1ccccc1 (stereo not drawn),5.07,
Cc1ccccc1NC(=O)Cc1nc(COC(=O)CC(C)c2ccccc2)cs1 (stereo not drawn),-3,
COc1ccc(S(=O)(=O)NC(C(=O)NCCc2ccccn2)C(C)C)cc1 (stereo not drawn),1.37,
CC1CC(C)CN(CC(=O)N2CCOCC2)C1 (stereo not drawn),-1.53,
CNC(=O)Cn1nc(C)c2ccccc2c1=O,-1.21,
CN(C)/C=N/c1c(C#N)cnn1-c1nc2ccccc2s1,15.4,
Cc1nc2sc(C(=O)OC(C)C)c(N)c2c(C)c1C,,15800 nM (active)
O=C(CSc1nnc(Cc2cc(=O)[nH]c(=O)[nH]2)n1-c1ccc(Cl)cc1)NC1CCCC1,-2.05,
COC(=O)CSc1nc2cc3c(cc2cc1C#N)OCO3,,353 nM (active)

SMILES,activation [%],Potency
COc1ccc(C2(CNC(=O)/C=C/c3ccco3)CCCC2)cc1OC,2.64,
O=C(/C=C/c1ccco1)NCC1OCCc2ccccc21 (stereo not drawn),-1.48,
C=CCn1c(C)nnc1SCC(=O)Nc1nccs1,1.83,
Cc1csc(NC(=O)CSc2nnc(-c3ccncc3)o2)n1,,25000 nM (active)
Cc1ccccc1NC(=O)CSc1ccc(-c2cccnc2)nn1,2.88,
Nc1c(N(CCO)C(=O)/C=C/c2ccco2)c(=O)[nH]c(=O)n1Cc1ccccc1,-1.82,
O=C(Nc1ccc(-c2nc3cccnc3s2)cc1)c1ccc(Cl)nc1,,888 nM (active)
O=C(NNC(=O)C1COc2ccccc2O1)c1ccccc1O (stereo not drawn),-4.84,
CCCOC(=O)Cn1cnc2scc(-c3ccc(OC)cc3)c2c1=O,-8.76,
N#C/C(=N\Nc1ccc(Cl)cc1)C(=N)N1CCCCC1,,223 nM (active)
CCOc1cc(C2C(C#N)=C(N)Oc3n[nH]c(C)c32)ccc1OCCN1CCOCC1 (stereo not drawn),0.655,
COc1ccc(C)cc1N(C(=O)CNC(=O)c1ccco1)C(C(=O)NC1CCCC1)c1cccnc1 (stereo not drawn),-0.431,
COc1ccc(-c2csc(N(CCCN(C)C)C(=O)c3ccccc3C)n2)cc1,-38,
CCCCc1cc(=O)oc2cc(OCC(=O)N3CCOCC3)ccc12,-1.76,
CC(C)C1(CCNC(=O)c2cccs2)CCOC(C)(C)C1 (stereo not drawn),0.176,
COCCNC(=O)Cn1nc(-c2ccccc2)c2ccccc2c1=O,0.448,
